Assay outcomes from PubChem BioAssay.
An excerpt weighted towards active compounds, which were near 3.5% of everything screened.
Tau FP inhib: qHTS for Inhibitors of Tau Fibril Formation, Fluorescence Polarization; Microtubule-associated protein tau (Homo sapiens), P10636; K18 P301L tau heparin fibrillization, Alexa594 FP, 6 h; Potency, µM (highest dose often 57.7 µM), without a hit: top-dose activity, negative = inhibition, usual class: inhibitors; actives 0.39% (n = 280,000); AID 1468, 2008; further: nearly all actives have a fitted effect of over 55% in size
Target sequence (P10636 561-689 P618L limits assumed): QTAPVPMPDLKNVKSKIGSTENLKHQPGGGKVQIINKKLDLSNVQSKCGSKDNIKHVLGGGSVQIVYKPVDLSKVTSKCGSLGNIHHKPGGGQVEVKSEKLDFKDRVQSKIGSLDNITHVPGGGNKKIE
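Quantitative HTS format: compounds meet 15 uM recombinant K18 P301L tau and Alexa 594-tau tracer in 100 mM sodium acetate pH 7; 20 uM heparin triggers fibrillization at 37 C over 6 hr; FP gives the signal.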
TexasRed fluor: Total Fluorescence Counterscreen for Inhibitors of the Interaction of Thyroid Hormone Receptor and Steroid Receptor Coregulator 2; AID 1479, 2009; TRb/SRC2 Texas Red total fluorescence interference; Potency, µM (doses to about 106 µM), without a hit: at the highest dose fluorescence change, negative = quenching; actives 0.29% (n = 280,000); active means well fitted curve in either direction with a large enough effect; inconclusive means small, poorly fitted or top-dose-only effect
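Human TRβ ligand-binding domain (0.6 uM) and Texas Red SRC2 peptide (20 nM) in Tris buffer with 1 uM T3 and 5% DMSO were incubated with pinned compound for 5 hr at ambient temperature. Total fluorescence was computed as S + 2P (555/632 nm).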
Tau fluor cs: Counterscreen qHTS for Inhibitors of Tau Fibril Formation, Fluorescence Polarization | tau K18 P301L Alexa594 fluorescence, heparin fibrillization | Potency, µM (doses to about 57.7 µM), for the others: at the top dose activity change, negative = decrease | actives 0.93% (n = 280,000) | AID 1463, 2008; further: nearly all actives have a fitted effect of over 55% in size
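Human K18 P301L tau (15 uM unlabeled plus 0.24 uM Alexa 594-labeled, final) in 100 mM sodium acetate pH 7 was mixed with compound and 20 uM heparin and incubated 6 hr at 37 C.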
Tau ThT inhib: qHTS for Inhibitors of Tau Fibril Formation, Thioflavin T Binding. Potency, µM (top dose mostly 57.4 µM), inactives show at the top dose activity, negative = inhibition, hits mostly inhibitors. Microtubule-associated protein tau (Homo sapiens), P10636. recombinant tau K18 P301L, heparin-induced fibrillization, ThT fluorescence. actives 2.1% (n = 270,000); further: nearly all actives have a fitted effect of over 55% in size
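Fibril formation assay: tau K18 P301L at 15 uM with trace Alexa 594 label, heparin inducer 20 uM, pH 7 sodium acetate buffer, 37 C for 6 hr; endpoint ThT signal.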
TRb SRC2 PPI: qHTS for Inhibitors of the Interaction of Thyroid Hormone Receptor and Steroid Receptor Coregulator 2; AID 1469, 2008; Potency, µM (highest dose often 106 µM), for inactives: at the highest dose activity change, negative = inhibition, actives largely listed as inhibitors; actives 0.065% (n = 280,000); TRbeta-SRC2 peptide binding, fluorescence polarization; receptor liganded with 1 µM T3;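 further: plate controls were bound peptide for no effect and peptide without receptor for full effect; nearly all actives have a fitted effect of over 50% in size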
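Quantitative HTS by FP: 0.6 uM TRb LBD, 20 nM labeled SRC2 20-mer, 1 uM T3, 5% DMSO; 5 hr ambient incubation; % activity per concentration and potencies from concentration series.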
KDM4E inh: qHTS Assay for Inhibitors of Human Jumonji Domain Containing 2E (JMJD2E). Lysine-specific demethylase 4E (Homo sapiens), B2RXH2. JMJD2E catalytic domain, FDH-coupled NADH fluorescence (FDH is formaldehyde dehydrogenase). Potency, µM (highest dose often 57.1 µM), without a hit: at the highest dose activity change, negative = inhibition, hits mostly inhibitors. actives 1.6% (n = 230,000). AID 2147, 2009; active means well fitted inhibition curve with a large enough effect, not every such curve was filed as active; inconclusive means small, poorly fitted or top-dose-only effect, or another doubt; inactive means no such curve, though single readings can be large or run the other way;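 further: 0% = wells with enzyme and -100% = buffer wells without enzyme; nearly all actives have a fitted effect of over 50% in size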
Target sequence (B2RXH2 1-337 limits assumed): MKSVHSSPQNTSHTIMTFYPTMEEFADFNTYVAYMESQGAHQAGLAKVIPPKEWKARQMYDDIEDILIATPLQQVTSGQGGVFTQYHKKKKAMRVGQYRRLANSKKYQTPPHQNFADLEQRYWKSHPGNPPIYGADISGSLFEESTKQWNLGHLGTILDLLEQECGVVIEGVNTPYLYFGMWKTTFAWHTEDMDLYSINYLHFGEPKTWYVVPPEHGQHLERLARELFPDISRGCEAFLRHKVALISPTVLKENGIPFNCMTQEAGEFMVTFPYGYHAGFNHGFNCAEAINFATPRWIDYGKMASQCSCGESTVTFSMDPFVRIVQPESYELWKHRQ
* = called active by the depositor; u = inconclusive; x = not tested or not shown; ! = not active in a repeat; [ ] = another dose, or the depositor's remark. Unless noted, the call rests on the fitted dose curve; in most records, active means well fitted curve in the direction sought with a large enough effect; inconclusive means small, poorly fitted or top-dose-only effect, or another doubt; inactive means no such curve, though single readings can be large; an effect the other way counts as inactive or inconclusive. Unless noted, on the % scale 0 is the no-effect control and ±100 the full control effect; potency means the concentration at half of the fitted maximal effect.

SMILES	Tau FP inhib	TexasRed fluor	Tau fluor cs	Tau ThT inhib	TRb SRC2 PPI	KDM4E inh
O=[N+]([O-])c1ccc2nc(/C=C/c3ccc(Cl)cc3)[nH]c2c1	-2%	1%	u	13µM*	-3%	1%
COc1ccc(-c2cc(C)no2)cc1S(=O)(=O)N1CCc2ccccc21	15%	1%	28µM*[fluorescent]	u	1%	x
Oc1ccc2c(c1)OCC1(O)Cc3cc(O)c(O)cc3C21 (stereo unspecified)	u	u	u	22µM*	u	14µM*
O=C(CNCC1CCCCC1)Nc1ccc(N2CCCCC2)cc1	9%	-2%	-7%	-3%	0%	28µM*
CCCn1c(O)c(/C=C2\C=NN=C2c2ccccc2)sc1=S	18µM*	-2%	u	-13%	0%	-3%
COc1ccc(CCN(Cc2cc3cc4c(cc3[nH]c2=O)OCO4)C(C)=O)cc1OC	-3%	-4%	2%	1%	3%	u
Cc1cc(C)n(CC(=O)N/N=C/c2cc([N+](=O)[O-])ccc2O)n1	7%	-8%	0%	8%	-12%	5%
O=C(Oc1cccnc1)c1ccc([N+](=O)[O-])cc1	12%	-3%	8.9µM*[quencher]	u	5%	3%
CCNC(=O)COC(=O)COc1ccc(Cl)cc1C	0%	0%	3%	-8%	-6%	-5%
COc1ccc(N2CCN(C(=S)NC(C)c3ccccc3)CC2)cc1 (stereo unspecified)	6%	0%	u	u	3%	0%
COc1ccc(OC)c(NC(=O)c2cc(C3CC3)nc3c2c(C)nn3-c2ccc(C)cc2)c1	-7%	-2%	u	-13%	2%	x
CC[C@@]12CCCN3CCc4c(n(c5ccccc45)[C@](O)(C(=O)OC)C1)C32 (stereo partly specified)	-5%	-2%	2%	2%	0%	0%
COc1cc(NC(=O)c2cc3c(s2)-c2ccccc2OC3)cc(OC)c1OC	9%	0%	6.3µM*[quencher]	u	6%	x
COc1cc(N)n(S(=O)(=O)c2ccc(C)cc2)n1	-6%	-1%	-4%	-5%	-14%	0%
Cn1c(SCc2nnc(-c3ccc(F)cc3)o2)nnc1C1COc2ccccc2O1 (stereo unspecified)	-3%	1%	-12%	-9%	9%	-7%
O=C1/C(=C\c2cccs2)N=C(c2cccs2)N1Nc1ccccc1	-18%	-4%	u	10µM*	0%	-3%
COc1ccc(NC(=O)Nc2ccc(Cc3ccncc3)cc2)c(OC)c1	u	-4%	25µM*[quencher]	u	-11%	1%
Nc1cc2nc[nH]c2cc1N	u	-19%	u	22µM*	2%	u
Cc1ccc(/C=C(\CCC(=O)O)c2nc3ccccc3s2)cc1[N+](=O)[O-]	6%	-2%[53 µM]	11%	u	-2%[53 µM]	9%
CC(C)N(CCO)C(=O)C(c1ccccc1)c1ccccc1	3%	1%	5%	8%	-19%	5%
CCOc1ccc(C(=O)Nc2ccc3nc(Nc4cccc(C(F)(F)F)c4)cc(C)c3c2)cc1OCC	-8%	5%	3.5µM*[quencher]	u	12%	x
C=CCn1c(SCC(=O)N2CCCCC2)nnc1-c1ccncc1	-5%	-1%	-2%	2%	9%	0%
O=C(Nc1ccc(N2CCCC(O)C2)cc1)c1snc2c(=O)[nH]cnc12 (stereo unspecified)	0%	0%	-29%	3.5µM*	-2%	-2%
Cc1ccc(NCC(O)C(O)C(O)CO)cc1C (stereo unspecified)	-9%	-2%	-5%	-12%	-1%	-10%
CCC(=O)N1CCN(c2ccc(NC(=O)c3ccc([N+](=O)[O-])o3)cc2)CC1	5%	-2%	-22%	3.2µM*	-4%	-23%
SMILES	Tau FP inhib	TexasRed fluor	Tau fluor cs	Tau ThT inhib	TRb SRC2 PPI	KDM4E inh
COc1cccc(-n2c(CNc3ccc(F)cc3)nnc2SCC(N)=O)c1	4%	-2%	4%	-3%	-10%	3%
CCOc1ccc(C(=O)NCC(=O)OCc2c(C)noc2C)cc1OCC	2%	-1%	11%	3%	5%	3%
COc1ccccc1N1CCN(S(=O)(=O)c2cccc3nsnc23)CC1	u	-6%	-8%	-3%	-11%	-6%
Cc1cccc(NC(=O)C2SC(=Nc3c(C)cccc3C)C(C(=O)N3CCOCC3)=C2N)c1 (stereo unspecified)	u	-2%	u	7.1µM*	-8%	-15%
CCOc1cc(CNc2ccc(O)cc2)cc(Br)c1OCc1ccccc1F	u	u	13µM*[quencher]	25µM*	32µM*	u
O=[N+]([O-])c1nn(-c2ccc3c(c2)OCCO3)n(O)c1=Nc1ccc(Cl)cc1	u	-1%	u	14µM*	-1%	-1%
COc1ccc2nc(/N=C/c3c(C)[nH]n(-c4ccc(C)cc4)c3=O)sc2c1	-19%	8%	u	18µM*	6%	-1%
N#C/C(=C\c1ccc(O)c(O)c1)C(=O)Nc1ccccc1	13%	-5%	u	13µM*	4%	16µM*
O=C(O)CC1S/C(=N/N=C/c2ccc(-c3ccc(Cl)c([N+](=O)[O-])c3)o2)NC1=O (stereo unspecified)	0%	-8%	-18%	7.1µM*	0%	-1%
C=CC[n+]1ccc(/C=C2\C=Cc3cc(C)ccc3N2CC)c2ccccc21	32µM*	3%	-18%	3.2µM*	11%	3.2µM*
COc1ccc(NC(=O)NC23CC4(C)CC(C)(CC(C)(C4)C2)C3)cc1OC	4%	7%	13µM*[quencher]	u	-3%	-4%
Cc1ccc(C(=O)Nc2nc(=O)n(C(=O)c3ccccc3Cl)s2)cc1	u	0%	-29%	13µM*	-9%	0%
CC1=C(\C=C/C(C)=C/C=C\C(C)=C\C(=O)O)C(C)(C)CCC1	u	-1%	-1%	32µM*!	-7%	-2%
CCOc1cc(N2CCOCC2)c(OCC)cc1NC(=O)CN1CCCC1	7%	-2%	1%	-2%	-1%	25µM*
COc1cccc(/C=C/C(=O)OCC(=O)NCC2CCCO2)c1 (stereo unspecified)	2%	0%	8%	1%	1%	u
